Assay [1] can be described thus: inhibitors of TNFa-induced NFkB p65 translocation, primary screen, imaging, HUVEC, MLSMR starter and 10KST1 sets (AID 438;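 active = inhibition above 20% together with a positive visual image hit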;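 note: compound added about 3h40 before a 20 min TNFalpha stimulation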;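 for inhibition: signal is the nuclear over cytoplasmic p65 intensity ratio per well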). The conditions noted are these: HUVEC TNFa-induced p65 nuclear translocation; cell count: measured here: nuclei count (cytotoxicity indicator), at 2.08 µM; inhibition: at 2 µM, stronger effect = higher value, 0% TNFa-plus-vehicle, 100% no-TNFa wells.
Assay [2] is described as follows: reduction of polyQ htt aggregates in cells – imaging, exon1htt(103Q)mCFP cells, high-content imaging, primary screen (AID 483;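 active = visual image review flags a hit and inhibition of aggregation exceeds 20%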;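 note: compound exposure lasted 3 days before fixation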;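 for nuclei count: percent of the per-plate median nuclei count of sample wells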). The conditions noted are these: exon1htt(103Q)mCFP cell line, aggregate imaging, at 2 µM; inhibition of aggregation: stronger effect = higher value; nuclei count: measured here: cell count, toxicity.
Assay [3] can be described thus: endothelial E-selectin expression blockers – imaging, HUVEC, immunofluorescence, MLSMR starter and 10KST1 sets, primary screen (AID 487;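 active = visually confirmed hit in the image check and inhibition above 20%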;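 for inhibition: signal is fraction of cell area covered by stained E-selectin grains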;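 for nuclei count: 100% = median nuclei count of all wells on the same plate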). The conditions noted are these: HUVEC TNFalpha-induced E-selectin immunofluorescence imaging, at 2 µM; inhibition: stronger effect = higher value; nuclei count: measured here: cell number, toxicity.
Assay [4] in a line: Primary imaging screen for DUSP6 inhibitors that restore phospho-Erk in transfected HeLa cells, chemical complementation (AID 609;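 active = compounds giving at least 50% inhibition in the cell-based MKP-3 phosphatase rescue imaging test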;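 for inhibition: phospho-Erk level distribution per well compared with pooled transfected vehicle control wells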). The settings on record: HeLa MKP-3 transfected, phospho-Erk imaging KS statistic, at 10 µM, cells stimulated with TPA for 15 min.
In assay [5] the target is Dual specificity protein phosphatase 6 (Homo sapiens) (UniProt Q16828). The description is as above. The settings on record: HeLa MKP-3 transfected, phospho-Erk imaging KS statistic; at 10 µM; stronger effect = higher value; cells stimulated with TPA for 15 min.
Dual specificity protein phosphatase 6 (Homo sapiens), sequence (Q16828 whole entry, looked up): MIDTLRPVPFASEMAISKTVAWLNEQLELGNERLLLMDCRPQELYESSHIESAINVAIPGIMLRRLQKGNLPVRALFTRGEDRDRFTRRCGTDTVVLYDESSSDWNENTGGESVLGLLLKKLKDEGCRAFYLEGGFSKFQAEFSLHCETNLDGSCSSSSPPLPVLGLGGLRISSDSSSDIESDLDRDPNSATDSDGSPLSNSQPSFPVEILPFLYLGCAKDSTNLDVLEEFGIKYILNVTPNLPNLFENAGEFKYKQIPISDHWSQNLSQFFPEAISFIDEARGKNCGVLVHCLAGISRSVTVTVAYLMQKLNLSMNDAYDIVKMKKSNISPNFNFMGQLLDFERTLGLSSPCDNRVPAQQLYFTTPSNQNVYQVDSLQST
For assay [6], the target named is Voltage-gated potassium channel subunit beta-2 (Rattus norvegicus) (UniProt P62483). The assay can be described thus: inhibitors of rat Kvbeta2 reductase activity – biochemical, NADPH fluorescence, primary screen (AID 622;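 active = fluorescence slope higher than the sample average by over 3 SD, cut at about -0.22 in these data, passing the limit was not always enough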;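 note: slope of raw intensity against log time taken from 70 to 1610 s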). The conditions noted are these: recombinant KvBeta, 4-cyanobenzaldehyde reduction, at 10 µM, stronger effect = higher value.
Voltage-gated potassium channel subunit beta-2 (Rattus norvegicus), sequence (P62483 whole entry, looked up): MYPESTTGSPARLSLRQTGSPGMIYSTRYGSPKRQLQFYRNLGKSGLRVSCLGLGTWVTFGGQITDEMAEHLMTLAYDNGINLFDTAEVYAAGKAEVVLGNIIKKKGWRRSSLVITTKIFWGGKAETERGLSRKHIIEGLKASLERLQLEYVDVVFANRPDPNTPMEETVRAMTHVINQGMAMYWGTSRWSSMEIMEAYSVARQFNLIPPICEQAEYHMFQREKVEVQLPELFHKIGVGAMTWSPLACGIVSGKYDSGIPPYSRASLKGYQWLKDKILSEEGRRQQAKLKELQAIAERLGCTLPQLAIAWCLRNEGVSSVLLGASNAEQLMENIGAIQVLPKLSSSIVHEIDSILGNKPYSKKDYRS
Assay [7] has the same target. The assay can be described thus: enhancers of rat Kvbeta2 NADPH turnover – biochemical, NADPH fluorescence, primary screen (AID 623;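 active = NADPH fluorescence slope more negative than the mean of all samples by about 3 SD, 99.7% confidence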;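 note: fluorescence intensity change per second fitted from 20 to 320 s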). The conditions noted are these: Recombinant KvBeta, NADPH fluorescence decrease slope, 10 min; at 10 µM; stronger effect = lower value.
The target in assay [8] is Alpha-2C adrenergic receptor (Homo sapiens) (UniProt P18825). Put plainly: compounds altering alpha2C-coupled GIRK flux – cell-based, HEK293 alpha2C/GIRK1/2, thallium flux, primary screen (AID 624;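 active = fluorescence slope after compound addition differing from the mean of all screened samples at 99.7% confidence, in either direction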;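 note: slope of fluorescence ratio to pre-addition baseline per second over 15 to 24 s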). The settings on record: thallium flux BTC fluorescence, at 10 µM, actives lie on both sides.
Alpha-2C adrenergic receptor (Homo sapiens), sequence (P18825 whole entry, looked up): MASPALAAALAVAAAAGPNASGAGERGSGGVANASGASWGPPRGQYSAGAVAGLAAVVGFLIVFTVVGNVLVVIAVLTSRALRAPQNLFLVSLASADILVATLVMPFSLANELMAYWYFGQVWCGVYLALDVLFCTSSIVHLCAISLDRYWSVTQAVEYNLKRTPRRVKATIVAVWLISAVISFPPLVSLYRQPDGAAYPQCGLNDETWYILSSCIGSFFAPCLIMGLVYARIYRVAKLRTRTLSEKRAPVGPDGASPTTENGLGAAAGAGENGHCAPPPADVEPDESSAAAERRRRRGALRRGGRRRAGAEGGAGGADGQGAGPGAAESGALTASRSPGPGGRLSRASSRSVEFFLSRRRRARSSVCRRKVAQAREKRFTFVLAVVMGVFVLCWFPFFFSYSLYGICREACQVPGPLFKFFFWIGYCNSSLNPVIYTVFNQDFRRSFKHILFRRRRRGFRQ
Assay [9] can be described thus: inhibitors of larval lipid processing in zebrafish, primary screen, whole organism, PED6 fluorescence, gall bladder and intestine (AID 686;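 active = a full or partial loss of lipid-probe fluorescence in the fish gall bladder, intestine or both, judged by eye; inactive = no fluorescence loss, or compound toxic to the fish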;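 note: larvae 5 to 7 days old with five fish per well; signal comes from phospholipase A2 cleavage of quenched PED6 carried via bile; overnight exposure to compound and PED6 before scoring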). The settings on record: Zebrafish larvae PED6 lipid processing, fluorescence scoring; screened at 20 µM (by protocol).
Assay [10] is described as follows: loss of swimming-algae plug formation – whole organism, Chlamydomonas reinhardtii, WT vs cilia-less mutant, absorbance, 96-well, primary screen (AID 463189).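 Note: 0% = wild type cc124 cells in DMSO and 100% = ciliumless bld1 mutant cells.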 The settings on record: Chlamydomonas reinhardtii gravitaxis, OD600 absorbance, 2 days; at 10 µM; stronger effect = higher value.
The nature of assay [11]: blockers of RIG-like receptor reporter activation – cell-based, Sendai virus stimulus, luciferase, 10K MLSCN set, TLR/RLR signaling modifier project, primary screen (AID 602276;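 active = inhibition at or above 50% at 10 µM; inactive = inhibition below 50%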;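 note: firefly luciferase from ISG56 promoter only with Renilla not read in this screen; 0% = Sendai virus plus DMSO and 100% = medium plus DMSO without virus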). The conditions noted are these: HEK293 RL24 IRF3 luciferase reporter, at 10 µM, stronger effect = higher value.
Assay [12] is described as follows: TLR3 IRF3 reporter activation blockers – cell-based, poly I:C stimulus, luciferase, 10K MLSCN set, primary screen (AID 602277;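 active = inhibition of the reporter signal at or above 50%; inactive = inhibition below 50%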). The settings on record: HEK293-TLR3 RL24 IRF3 luciferase reporter, at 10 µM, stronger effect = higher value.
Assay [13] addresses Muscarinic acetylcholine receptor M4 (Homo sapiens) (UniProt P08173). The assay can be described thus: M4-linked GIRK flux change, two-sided – cell-based, HEK293 M4/GIRK, thallium flux, BTC-AM, M4 allosteric agonist project, primary screen (AID 625;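 active = fluorescence slope after compound addition differing from the mean of all tested samples at 99.7% confidence, mostly higher but some lower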;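 note: thallium influx through GIRK channels coupled to M4 in HEK293 cells with BTC-AM dye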). The settings on record: at 10 µM, actives lie on both sides.
Where [14] appears, read: measured here: cell density z-score.
Where [15] appears, read: measured here: nuclear c-Myc green intensity z-score.
[16] abbreviates: measured here: nuclear pErk red intensity z-score, stronger effect = higher value.

“And” between values parts separate entries of the source, which are not always exact repeats. Equal entries are not always repeated. The source made the active and inactive calls.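 Rule for the calls, unless noted: active = inhibition at or above 50% relative to wild type and mutant plate controls; inactive = inhibition below 50%.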

The term inhibition denotes the drop in the measured response relative to a control, in per cent.

Muscarinic acetylcholine receptor M4 (Homo sapiens), sequence (P08173 whole entry, looked up): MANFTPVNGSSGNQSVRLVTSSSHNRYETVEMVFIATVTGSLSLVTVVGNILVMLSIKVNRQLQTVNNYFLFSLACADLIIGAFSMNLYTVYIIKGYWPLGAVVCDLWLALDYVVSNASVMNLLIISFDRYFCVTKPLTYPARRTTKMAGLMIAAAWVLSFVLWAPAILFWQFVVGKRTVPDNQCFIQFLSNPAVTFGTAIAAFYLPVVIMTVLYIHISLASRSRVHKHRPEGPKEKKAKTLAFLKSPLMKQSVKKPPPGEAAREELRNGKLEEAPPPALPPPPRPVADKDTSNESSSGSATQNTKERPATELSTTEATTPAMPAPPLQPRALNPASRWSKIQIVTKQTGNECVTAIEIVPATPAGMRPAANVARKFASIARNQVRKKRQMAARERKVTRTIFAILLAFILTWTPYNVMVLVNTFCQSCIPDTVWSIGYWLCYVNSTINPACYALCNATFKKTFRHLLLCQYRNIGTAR

Regarding `COc1ccc(-n2c(SCC(N)=O)nc3sc4c(c3c2=O)CCN(C)C4)cc1`, the cell count in assay [1] was 537. Moreover, the inhibition is -5.6% (inactive) in [1]; -51.4% (inactive) in assay [3]; -2.69% (inactive) in [5]; -8.09% (inactive) in assay [10]; -4.01% (inactive) in assay [11]; 0.612% (inactive) in assay [12]. Moreover, the inhibition of aggregation in assay [2] is 32% (inactive). Further, the nuclei count was 58% in [2] and 134% in assay [3]. For the same compound, the z-score is -0.15 in assay [4] (setting [14]), 1.95 in assay [4] (setting [15]) and -0.53 in assay [4] (setting [16]). In addition, the fluorescence slope in assay [6] is -0.305 (inactive). Also, the NADPH fluorescence slope in assay [7] was -1.8e-06 (inactive). In addition, in [8], the slope is 0.00454 (inactive). Besides, the call in assay [9] was inactive.

On to `NC(=O)c1cc(-c2ccccc2)nc(Oc2ccccc2)n1`, for which, in assay [1], the cell count was 472. The inhibition in [1] was -18.1% (inactive); in [3] it was -13.2% (inactive); in assay [5], 6.51% (inactive); in assay [10], -1.45% (inactive); in assay [11], 13.4% (inactive); in [12] it was 1.65% (inactive). Also, in assay [2], the inhibition of aggregation was 8.5% (inactive). Further, the nuclei count turned out to be 99% in assay [2] and 109% in assay [3]. Also, the z-score in assay [4] (setting [14]) is -0.736; in assay [4] (setting [15]), -0.523; in assay [4] (setting [16]), 0.468. Further, the fluorescence slope in assay [6] was -0.53 (inactive). Also, in assay [7], the NADPH fluorescence slope is -8.3e-05 (inactive). The slope in assay [8] was 0.00808 (inactive). Moreover, in assay [9], the result was inactive.

For the compound `O=C(Nc1ccc2c(c1)OCO2)c1cncc(Br)c1`, the cell count in [1] was determined as 613. Moreover, the inhibition was -11% (inactive) in assay [1]; -29.9% (inactive) in assay [3]; 19.1% (inactive) in assay [5]; -3.07% (inactive) in assay [10]; -15.3% (inactive) in assay [11]; -51.1% (inactive) in assay [12]. For the same compound, the inhibition of aggregation in [2] was -11.9% (inactive). Further, the nuclei count in [2] came to 87.1%; in [3], 149%. Also, the figures for the z-score in [4] (setting [14]), in [4] (setting [15]) and in [4] (setting [16]) were 1.08, -0.36 and -1.03, respectively. Also, in [6], the fluorescence slope is -0.419 (inactive). The NADPH fluorescence slope in [7] was -3.7e-05 (inactive). For the same compound, the slope in [8] is 0.00513 (inactive). The compound was called inactive in assay [9].

As to `Fc1ccc(C2C3=C(Nc4ncnn42)c2ccccc2OC3c2ccncc2)cc1` (stereo not given), the cell count in assay [1] is 363. Further, the inhibition in [1] was 1.7% (inactive); in assay [3], -83.1% (inactive); in assay [5], 21.4% (inactive); in [10], -7.08% (inactive); in assay [11], 17.4% (inactive); in assay [12] it was 19.3% (inactive). For the same compound, the inhibition of aggregation in assay [2] was 2.1% (inactive). Moreover, the nuclei count in [2] was determined as 113%; in assay [3], 136%. Further, the z-score in [4] (setting [14]) is 0.971; in [4] (setting [15]), -0.105; in assay [4] (setting [16]), 1.45. The fluorescence slope in assay [6] is -0.41 (inactive). In addition, the NADPH fluorescence slope in [7] was -0.000137 (inactive). Besides, in [8], the slope is 0.00729 (inactive). Further, in assay [9], the compound was called inactive.

Regarding `C[C@]12CC[C@@H]3c4ccc(O)cc4CC[C@H]3[C@@H]1CCC2=O`, the cell count in assay [1] came to 576. The inhibition is -0.3% (inactive) in assay [1]; -80.9% (inactive) in assay [3]; 17.3% (inactive) in [5]; -0.014% (inactive) and 40.8% (inactive) in [10]; 8.21% (inactive) in assay [11]; 34.8% (inactive) in [12]. For the same compound, in [2], the inhibition of aggregation is 3.1% (inactive). For the same compound, the nuclei count came to 98% in assay [2] and 120% in [3]. Also, the z-score in assay [4] (setting [14]) was -8.47; in [4] (setting [15]) it was 2.04; in assay [4] (setting [16]), 2.06. In addition, the fluorescence slope in assay [6] is -0.463 (inactive). Further, the NADPH fluorescence slope in assay [7] is -3.3e-05 (inactive). Besides, the slope in assay [8] is 0.00425 (inactive). Also, in assay [9], the result was inactive.

Consider `CCOc1ccc(S(=O)(=O)N(C)C)cc1-c1nc2c(C(C)(C)C)nn(C)c2c(=O)[nH]1`, for which the cell count in assay [1] worked out at 411. Also, the inhibition in assay [1] was 20.9% (active); in [3], 27.5% (inactive); in assay [5], 17.3% (inactive); in assay [10], 19.7% (inactive); in assay [11] it was -1.7% (inactive); in assay [12], -7.19% (inactive). Moreover, in assay [2], the inhibition of aggregation is -22.3% (inactive). The nuclei count in assay [2] is 107%; in [3] it was 115%. The z-score is 1.1 in assay [4] (setting [14]), 0.134 in assay [4] (setting [15]) and -1.43 in assay [4] (setting [16]). Further, the fluorescence slope in assay [6] is -0.477 (inactive); in [13], 0.00621 (inactive). Besides, the NADPH fluorescence slope in assay [7] is -0.000115 (inactive). In [8], the slope is 0.00418 (inactive). Moreover, the compound was called inactive in assay [9].

Take `N=c1ncn(CC(O)CN2CCOCC2)c2nc(N3CCOCC3)[nH]c12` (stereo not given): the cell count in assay [1] turned out to be 536. For the same compound, the inhibition was -23.6% (inactive) in assay [1]; -90.1% (inactive) in assay [3]; 17.3% (inactive) in assay [5]; 17.5% (inactive) in [10]; -19.8% (inactive) in assay [11]; -9.49% (inactive) in assay [12]. In addition, the inhibition of aggregation in assay [2] was 20.3% (inactive). For the same compound, the nuclei count in assay [2] is 88.8%; in assay [3] it was 124%. Moreover, the z-score was 0.636 in [4] (setting [14]), -1.17 in [4] (setting [15]) and 0.315 in assay [4] (setting [16]). For the same compound, the fluorescence slope in assay [6] is -0.517 (inactive). In assay [7], the NADPH fluorescence slope was -2.5e-05 (inactive). Moreover, the slope in assay [8] is 0.00808 (inactive). The result in [9] was inactive.

Take `Cn1cc(NC(=O)c2cc(NC(=O)c3cc(NC=O)cn3C)cn2C)cc1C(=O)NCCC(=N)N`: the cell count in [1] was found to be 571. Moreover, the inhibition is -3.6% (inactive) in assay [1]; -15.4% (inactive) in assay [3]; -0.493% (inactive) in assay [5]; -16.5% (inactive) in assay [10]; 19.8% (inactive) in assay [11]; 37.3% (inactive) in assay [12]. Besides, the inhibition of aggregation in assay [2] is -13.8% (inactive). Further, the nuclei count in [2] worked out at 96.4%; in assay [3], 95.1%. The z-score was -1.3 in assay [4] (setting [14]), 0.0863 in [4] (setting [15]) and -0.177 in assay [4] (setting [16]). Also, the fluorescence slope in [6] is -0.499 (inactive). For the same compound, the NADPH fluorescence slope in [7] is -3.2e-05 (inactive). Besides, the slope in [8] was 0.00517 (inactive). For the same compound, the compound was called inactive in assay [9].

In the case of `N#Cc1c(N2CCOCC2)nc(N2CCCCC2)c2c1CCN(C1CCCCC1)C2`, the cell count in [1] was 486. For the same compound, the inhibition was -5.3% (inactive) in assay [1]; -130% (inactive) in assay [3]; -13.3% (inactive) in [5]; 2.06% (inactive) in assay [10]; -1.64% (inactive) in assay [11]; 99% (active) in assay [12]. The inhibition of aggregation in [2] was 6.4% (inactive). Moreover, the results for the nuclei count in assay [2] and in [3] were 102% and 119%, respectively. Moreover, the values for the z-score in assay [4] (setting [14]), in assay [4] (setting [15]) and in assay [4] (setting [16]) were -0.146, 1.29 and 0.496, respectively. Moreover, the fluorescence slope is -0.442 (inactive) in assay [6] and 0.00444 (inactive) in assay [13]. Further, in assay [7], the NADPH fluorescence slope is -0.000108 (inactive). For the same compound, in assay [8], the slope was 0.00466 (inactive). The result in assay [9] was inactive.
